The source of these data is PubChem BioAssay.

Test [1] in a line: sensitizers of A549 cells to miR-34 induction, primary screen, imaging, A549 dox-inducible miR-34, nuclei and caspase counts (AID 1347080). To be noted: A549 miR-34 inducible, Hoechst nuclei count, 48 h.
The nature of test [2]: survival rescue of mitochondrial mutant cells in low glucose, primary screen, MELAS cybrids, Rieske KO mouse fibroblasts, CellTiter-Glo (AID 1508586;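 active = mean z-score across replicates of 1.96 or higher in either the MELAS or the Rieske mutant cell line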;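 also: z relative to plate mean and SD of compound and empty wells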). (In ATP-based viability assays light output follows the ATP content of the culture.)
For test [3], the target named is NAD(+) hydrolase SARM1 (Homo sapiens) (UniProt Q6SZW1). The experiment in a line: SARM1 TIR NADase inhibitors, cell lysate, NAD-Glo luminescence (AID 1508614;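 active = compound whose remaining NAD level is above about 45 nM, limit read from the data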;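 also: higher remaining NAD means stronger inhibition of SARM1 NADase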). Conditions: SAM-TIR HEK293T lysate NADase, at 1 µM, stronger effect = higher value.
Sequence of NAD(+) hydrolase SARM1 (Homo sapiens) (Q6SZW1 whole entry, looked up, the tested form may be a part): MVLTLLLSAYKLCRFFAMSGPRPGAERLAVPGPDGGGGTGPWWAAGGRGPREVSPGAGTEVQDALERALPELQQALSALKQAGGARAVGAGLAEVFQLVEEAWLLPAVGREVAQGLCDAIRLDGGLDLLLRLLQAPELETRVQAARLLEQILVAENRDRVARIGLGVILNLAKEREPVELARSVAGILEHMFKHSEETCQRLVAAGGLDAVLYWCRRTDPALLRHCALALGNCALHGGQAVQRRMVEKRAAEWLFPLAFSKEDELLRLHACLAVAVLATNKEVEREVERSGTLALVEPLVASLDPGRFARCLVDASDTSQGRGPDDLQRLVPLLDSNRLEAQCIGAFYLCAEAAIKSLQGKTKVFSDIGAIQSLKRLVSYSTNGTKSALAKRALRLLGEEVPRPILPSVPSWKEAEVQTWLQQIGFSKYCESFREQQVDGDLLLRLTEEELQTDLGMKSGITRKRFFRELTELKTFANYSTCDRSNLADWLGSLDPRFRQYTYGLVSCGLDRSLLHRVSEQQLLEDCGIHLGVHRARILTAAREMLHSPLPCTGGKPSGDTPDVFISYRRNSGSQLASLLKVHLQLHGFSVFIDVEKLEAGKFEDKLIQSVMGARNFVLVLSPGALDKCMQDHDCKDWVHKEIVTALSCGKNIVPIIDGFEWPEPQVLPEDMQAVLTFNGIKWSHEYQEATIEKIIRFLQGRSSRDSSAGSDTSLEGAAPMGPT
Test [4] has as its target Mitogen-activated protein kinase 7 (Homo sapiens) (UniProt Q13164). The experiment in a line: ERK5 transactivation activators in reporter cells, primary screen, cell-based, HTS (AID 1508626;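 active = luciferase signal above three times the same-plate solvent-only control wells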;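 also: luciferase driven by Gal4-ERK5 fusion binding five Gal4 sites before minimal TATA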). To be noted: HeLa Gal4-ERK5 transactivation, 18 h, at 5 µM, stronger effect = higher value.
The mark [5] stands for this setting: stronger effect = lower value, cell number ratio, induced over uninduced.
[6] abbreviates: measured here: relative caspase fold change +Dox/-Dox.
Setting [7] is: measured here: total cells with miR-34 induction, stronger effect = lower value.
The mark [8] stands for this setting: measured here: total cells without miR-34 induction.
Where [9] appears, read: MELAS cybrid survival, CellTiter-Glo 48 h, stronger effect = higher value.
[10] abbreviates: Rieske KO mouse fibroblast survival, CellTiter-Glo 72 h.

“And” between values parts separate entries of the source, which are not always exact repeats. Identical values can stand only once. The source made the active and inactive calls.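 The calls were made as follows, unless noted: active = compounds whose cell count with miR-34 switched on is under 0.7 times the count with it off; inactive = the rest.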

Sequence of Mitogen-activated protein kinase 7 (Homo sapiens) (Q13164 whole entry, looked up, the tested form may be a part): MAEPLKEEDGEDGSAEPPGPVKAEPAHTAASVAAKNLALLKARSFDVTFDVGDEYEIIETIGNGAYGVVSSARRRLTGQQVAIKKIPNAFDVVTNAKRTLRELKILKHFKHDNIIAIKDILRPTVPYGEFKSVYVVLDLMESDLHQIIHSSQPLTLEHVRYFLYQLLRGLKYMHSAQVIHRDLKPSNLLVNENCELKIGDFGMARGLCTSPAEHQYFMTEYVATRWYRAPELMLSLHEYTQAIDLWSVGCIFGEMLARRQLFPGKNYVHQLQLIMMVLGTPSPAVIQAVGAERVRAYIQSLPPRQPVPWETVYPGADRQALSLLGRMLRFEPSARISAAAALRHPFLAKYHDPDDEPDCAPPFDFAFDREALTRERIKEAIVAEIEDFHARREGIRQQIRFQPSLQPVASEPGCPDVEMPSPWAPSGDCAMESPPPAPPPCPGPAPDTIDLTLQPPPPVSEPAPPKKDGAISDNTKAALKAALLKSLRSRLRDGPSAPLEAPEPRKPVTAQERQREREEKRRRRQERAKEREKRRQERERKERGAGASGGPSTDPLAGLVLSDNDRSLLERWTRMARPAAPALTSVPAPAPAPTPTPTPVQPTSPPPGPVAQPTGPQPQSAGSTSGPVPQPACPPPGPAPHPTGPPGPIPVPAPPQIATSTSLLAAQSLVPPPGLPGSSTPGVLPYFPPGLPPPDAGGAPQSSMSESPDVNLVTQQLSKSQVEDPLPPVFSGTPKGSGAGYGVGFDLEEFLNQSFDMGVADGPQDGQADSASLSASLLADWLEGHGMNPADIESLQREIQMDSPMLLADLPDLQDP

Consider `Cc1ccccc1OCC(O)CO` (configuration not stated), for which the fold change in test [1] (setting [5]) is 0.91 (inactive) and 0.921 (inactive); in test [1] (setting [6]), 0.936 and 3.64. Also, the cell count in test [1] (setting [7]) is 8610 and 11300; in test [1] (setting [8]), 9470 and 12300. For the same compound, the z-score in test [2] (setting [9]) was -0.331 (inactive); in test [2] (setting [10]) it was -0.218. The remaining NAD in test [3] is 10 nM (inactive). Further, the luciferase signal in test [4] is 44 AU (inactive).
For the compound `O=c1ccc2ccccc2o1`, the fold change in test [1] (setting [5]) is 0.91 (inactive) and 0.88 (inactive); in test [1] (setting [6]), 0.575 and 1.07. The cell count in test [1] (setting [7]) was 7780 and 10900; in test [1] (setting [8]), 8550 and 12300. The z-score is -0.266 (inactive) in test [2] (setting [9]) and -0.22 in test [2] (setting [10]). Besides, in test [3], the remaining NAD was 10 nM (inactive). Besides, the luciferase signal in test [4] was 48 AU (inactive).
As for `CC(=O)Oc1cccc2c1C(=O)c1c(OC(C)=O)cc(C(=O)O)cc1C2=O`, the values for the fold change in test [1] (setting [5]) and in test [1] (setting [6]) were 0.904 (inactive) and 2.1, respectively. The cell count stood at 8090 in test [1] (setting [7]) and 8950 in test [1] (setting [8]). For the same compound, the z-score was -0.263 (inactive) and -0.828 (inactive) in test [2] (setting [9]); -0.165 and -1.06 in test [2] (setting [10]). Further, the remaining NAD in test [3] is 10 nM (inactive). For the same compound, in test [4], the luciferase signal was 44 AU (inactive).
As for `CC1CC(OC(=O)C(O)c2ccccc2)CC(C)(C)N1C` (configuration not stated), the fold change in test [1] (setting [5]) is 0.792 (inactive); in test [1] (setting [6]) it was 1.56. The values for the cell count in test [1] (setting [7]) and in test [1] (setting [8]) were 7700 and 9720, respectively. Moreover, the z-score in test [2] (setting [9]) is -0.0236 (inactive); in test [2] (setting [10]), -0.373. Moreover, the remaining NAD in test [3] is 10 nM (inactive). For the same compound, the luciferase signal in test [4] is 48 AU (inactive).
For the compound `C=CCSCC1Nc2cc(Cl)c(S(N)(=O)=O)cc2S(=O)(=O)N1` (configuration not stated), the fold change was 0.925 (inactive) and 0.942 (inactive) in test [1] (setting [5]); 0.973 and 1.58 in test [1] (setting [6]). Moreover, the cell count in test [1] (setting [7]) was 8690 and 12000; in test [1] (setting [8]), 9400 and 12700. Moreover, the z-score in test [2] (setting [9]) is -0.333 (inactive); in test [2] (setting [10]), -0.472. Further, the remaining NAD in test [3] is 10 nM (inactive). Moreover, the luciferase signal in test [4] is 40 AU (inactive).
In the case of `Cc1c(NC(C)C)c(=O)n(-c2ccccc2)n1C`, the results for the fold change in test [1] (setting [5]) and in test [1] (setting [6]) were 0.876 (inactive) and 1.14, respectively. Moreover, the cell count was determined as 8020 in test [1] (setting [7]) and 9170 in test [1] (setting [8]). For the same compound, the figures for the z-score in test [2] (setting [9]) and in test [2] (setting [10]) were -0.485 (inactive) and -0.708, respectively. In test [3], the remaining NAD is 10 nM (inactive). In addition, the luciferase signal in test [4] was 56 AU (inactive).
Regarding `CCCCCCCCNC(C)C(O)c1ccc(SC(C)C)cc1` (configuration not stated), the fold change in test [1] (setting [5]) was 0.989 (inactive) and 0.828 (inactive); in test [1] (setting [6]) it was 0.711 and 5.68. Moreover, the cell count in test [1] (setting [7]) was 4220 and 5020; in test [1] (setting [8]), 4270 and 6060. Moreover, the z-score in test [2] (setting [9]) is -2.11; in test [2] (setting [10]) it was 11.2. In addition, the remaining NAD in test [3] was 10 nM (inactive). The luciferase signal in test [4] is 60 AU (inactive).
Take `Nc1nc2c(c(=O)[nH]1)N(C=O)C(CNc1ccc(C(=O)N[C@@H](CCC(=O)O)C(=O)O)cc1)CN2` (some centres not stated): the fold change in test [1] (setting [5]) is 0.908 (inactive) and 0.841 (inactive); in test [1] (setting [6]), 0.756 and 0.824. In addition, the cell count in test [1] (setting [7]) is 9140 and 10900; in test [1] (setting [8]), 10100 and 12900. For the same compound, the z-score in test [2] (setting [9]) is -0.42 (inactive); in test [2] (setting [10]), 0.152. In test [3], the remaining NAD is 10 nM (inactive). For the same compound, the luciferase signal in test [4] was 72 AU (inactive).
Turning to `Cc1c(C(N)=O)cc([N+](=O)[O-])cc1[N+](=O)[O-]`, the fold change in test [1] (setting [5]) is 1.04 (inactive); in test [1] (setting [6]) it was 1.27. Also, the cell count is 8930 in test [1] (setting [7]) and 8590 in test [1] (setting [8]). Also, the results for the z-score in test [2] (setting [9]) and in test [2] (setting [10]) were -0.219 (inactive) and -0.175, respectively. Further, the remaining NAD in test [3] is 10 nM (inactive). Besides, the luciferase signal in test [4] was 68 AU (inactive).
Consider `CCN(CCCc1ccccc1)CCCc1ccccc1`, for which the fold change in test [1] (setting [5]) was 0.954 (inactive) and 0.931 (inactive) and 0.904 (inactive); in test [1] (setting [6]) it was 1.55 and 0.42 and 0.729. Besides, the cell count is 9190 and 7300 and 10700 in test [1] (setting [7]); 9640 and 7840 and 11900 in test [1] (setting [8]). In addition, the z-score in test [2] (setting [9]) is -0.31 (inactive) and -0.215 (inactive); in test [2] (setting [10]) it was -0.176 and -0.103. Moreover, the remaining NAD in test [3] is 10 nM (inactive). For the same compound, the luciferase signal in test [4] was 48 AU (inactive).
`Cc1cc(-c2ccccc2)nnc1NCCN1CCOCC1`: the fold change in test [1] (setting [5]) is 0.881 (inactive) and 0.888 (inactive); in test [1] (setting [6]), 0.934 and 3.7. Further, the cell count in test [1] (setting [7]) is 8700 and 11800; in test [1] (setting [8]), 9870 and 13300. The results for the z-score in test [2] (setting [9]) and in test [2] (setting [10]) were 0.442 (inactive) and 0.39, respectively. The remaining NAD in test [3] was 10 nM (inactive). Moreover, in test [4], the luciferase signal is 48 AU (inactive).
As to `Nc1cc(-c2ccncc2)c[nH]c1=O`, the fold change was 0.97 (inactive) and 0.958 (inactive) in test [1] (setting [5]); 0.721 and 1.08 in test [1] (setting [6]). The cell count in test [1] (setting [7]) is 9670 and 8610; in test [1] (setting [8]), 9980 and 8980. Also, the z-score in test [2] (setting [9]) is -0.926 (inactive); in test [2] (setting [10]), -1.08. In test [3], the remaining NAD is 10 nM (inactive). Also, in test [4], the luciferase signal was 104 AU (inactive).
As for `CCOc1ccc(Cc2nccc3cc(OCC)c(OCC)cc23)cc1OCC`, the fold change in test [1] (setting [5]) was 0.917 (inactive); in test [1] (setting [6]), 1.32. In addition, the values for the cell count in test [1] (setting [7]) and in test [1] (setting [8]) were 5900 and 6440, respectively. Further, the values for the z-score in test [2] (setting [9]) and in test [2] (setting [10]) were 0.91 (inactive) and 1.27, respectively. For the same compound, the remaining NAD in test [3] was 10 nM (inactive). For the same compound, the luciferase signal in test [4] is 68 AU (inactive).
For the compound `CCCCOc1ccc(OCCCN2CCOCC2)cc1`, the fold change was 0.766 (inactive) and 0.863 (inactive) and 0.924 (inactive) in test [1] (setting [5]); 1.42 and 1.47 and 3.29 in test [1] (setting [6]). For the same compound, the cell count in test [1] (setting [7]) was 7600 and 7830 and 11600; in test [1] (setting [8]), 9930 and 9070 and 12500. The z-score in test [2] (setting [9]) is -0.0227 (inactive) and 0.258 (inactive); in test [2] (setting [10]), -0.168 and -0.646. Moreover, the remaining NAD in test [3] is 10 nM (inactive). Besides, in test [4], the luciferase signal is 36 AU (inactive).
